Shown is part of a subset that was picked to be rich in hits.
Eya2 phos inh: qHTS Assay for Inhibitors of the Phosphatase Activity of Eya2. AID 488837, 2010. 330,000 compounds, 0.006% hits. recombinant Eya2, OMFP fluorescence dephosphorylation (OMFP is methylfluorescein phosphate). Protein phosphatase EYA2 (Homo sapiens), O00167. Potency, µM (series often up to 76.9 µM), for the others: top-dose activity, negative = inhibition, usual class: inhibitors; note: % is set by controls: 0 for no effect and ±100 for the full control effect
Target sequence (O00167 whole entry, looked up): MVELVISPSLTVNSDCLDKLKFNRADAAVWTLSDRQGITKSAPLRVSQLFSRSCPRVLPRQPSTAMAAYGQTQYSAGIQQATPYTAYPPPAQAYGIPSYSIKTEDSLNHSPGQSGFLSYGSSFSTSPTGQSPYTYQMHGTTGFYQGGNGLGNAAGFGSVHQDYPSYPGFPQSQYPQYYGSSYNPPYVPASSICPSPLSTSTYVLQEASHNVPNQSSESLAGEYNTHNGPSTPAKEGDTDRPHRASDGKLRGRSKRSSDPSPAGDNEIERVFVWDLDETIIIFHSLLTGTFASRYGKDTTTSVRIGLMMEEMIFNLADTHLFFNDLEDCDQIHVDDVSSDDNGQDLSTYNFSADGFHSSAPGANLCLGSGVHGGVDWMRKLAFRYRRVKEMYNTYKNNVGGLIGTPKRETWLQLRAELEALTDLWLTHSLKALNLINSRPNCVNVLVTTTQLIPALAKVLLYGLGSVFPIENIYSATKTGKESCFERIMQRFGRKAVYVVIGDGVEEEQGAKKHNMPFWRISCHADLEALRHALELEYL
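Eya2 (0.2 uM) preincubated 10 min at ambient with compound, then OMFP substrate added at 50 uM; 10 min reaction in 50 mM HEPES pH 7.5, 50 mM NaCl, 5 uM MgCl2, 0.05% BSA, 1 mM DTT. Fluorescence read at Ex 485/Em 525 nm.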
USP2a block: qHTS Assay for Inhibitors of Ubiquitin-specific Protease USP2a Using CHOP2 as the Reporter | Ubiquitin carboxyl-terminal hydrolase 2 (Homo sapiens), O75604 | USP2 core, Ub-CHOP2 coupled fluorogenic reporter, 485/531 | Potency, µM (highest dose often 38.3 µM), without a hit: at the highest dose activity change, negative = inhibition, actives largely listed as inhibitors | 330,000 compounds, 0.01% hits | AID 463254, 2010;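 note: plate controls were DMSO wells for no effect and full inhibition by NEM control for full effect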
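Deubiquitinase activity read as fluorescence (485/531 nm) after Ub-CHOP2 cleavage activates the enterokinase reporter on its substrate; USP2 core 10nM, Ub-CHOP2 and substrate 25nM each, 30min compound preincubation then 60min RT; data normalized to NEM, curves fitted.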
ClpP mod: qHTS Assay for Activators of ClpP; purified B. subtilis ClpP, FRET peptide cleavage, 20 min; AID 651965, 2013; 340,000 compounds, 1.9% hits; Potency, µM (titrated, usually from 57.5 µM), without a hit: top-dose activity change, negative = active; active = well fitted falling curve with a large enough effect; inconclusive = small, poorly fitted or top-dose-only effect; inactive = no such curve, though single readings can be large or run the other way; note: the source files actives as falling curves though it sought activators and does not explain the sign; nearly all actives have a fitted effect of over 65% in size
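Purified B. subtilis ClpP, 10 microg/mL final in Tris/HCl pH8 with KCl, BSA, glycerol and Tween-20, cleaved an Abz/nitrotyrosine-quenched decapeptide. Fluorescence (ex 320, em 430) was read at 0 and 20 min at room temperature. Delta was normalized to 5.8 microM ADEP and DMSO/no-enzyme controls.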
GALK inhibitor: qHTS Assay for Inhibitors of Human Galactokinase (GALK) | Purified GALK, Kinase-Glo residual ATP luminescence | Potency, µM (doses to about 57.5 µM), for inactives: at the highest dose activity change, negative = inhibition, usual class: inhibitors | 270,000 compounds, 0.007% hits | AID 1868, 2009; note: % is set by controls: 0 for no effect and ±100 for the full control effect
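Compounds were pin-transferred into ATP buffer (35 uM final), then GALK plus galactose (5 nM, 100 uM final) was added. After 1 h at room temperature, Kinase-Glo Plus was added and luminescence read after 10 min.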
ClpP inh valid: qHTS Assay for Activators of ClpP: Hit Validation of Inhibitors; shares compounds with ClpP mod; purified B. subtilis ClpP, FRET-FV substrate cleavage, 20 min; Potency, µM (highest dose often 57.5 µM), without a hit: at the highest dose activity change, negative = inhibition, actives largely listed as inhibitors; 470 compounds, 40% hits; note: % is set by controls: 0 for no effect and ±100 for the full control effect; nearly all actives have a fitted effect of over 70% in size
Numbers without * were called inactive; ? = inconclusive; nt = no result shown. Unless noted, calls come from the whole dose curve; as a rule, active = well fitted curve in the direction sought with a large enough effect; inconclusive = small, poorly fitted or top-dose-only effect, or another doubt; inactive = no such curve, though single readings can be large; an effect the other way counts as inactive or inconclusive. Potency is the fitted concentration of half-maximal effect.

SMILES	Eya2 phos inh	USP2a block	ClpP mod	GALK inhibitor	ClpP inh valid
CSc1ccc(CCNC(=O)c2cc(C)nc3c2c(C)nn3-c2ccccc2)cc1	nt	nt	66.7%	nt	17.2µM*
CC(C)=CC(=O)Nc1ccccc1C(N)=O	-1.9%	-0.5%	-2.3%	1.2%	nt
Cn1c(-c2ccc(CN3CCCCC3)o2)nc2ccccc21	4.5%	-1.1%	3.55µM*	0.0%	17.2µM*
Cc1cc(C)c2c(CC(=O)Nc3c(C(=O)Nc4ccc(Cl)cc4)oc4ccccc34)coc2c1	nt	nt	7.94µM*	nt	-23.4%
O=C(Nc1ccc2ccccc2c1)C(c1ccccc1F)n1c(=O)c(-c2cc3ccccc3[nH]2)nc2ccccc21 (stereo not given)	nt	nt	53.7%	nt	6.0%
CCN(CC(=O)Nc1c(F)cccc1F)C(=O)Cc1csc(-c2ccc(OC)c(OC)c2)n1	-5.3%	-0.3%	3.16µM*	nt	12.2µM*
O=C(NCCc1ccccc1)C1Cc2c(-c3ccccc3)ccnc2O1 (stereo not given)	nt	nt	?	nt	-1.7%
O=C(NC1CCCCC1)C(c1cccc2ccccc12)n1c(=O)c(-c2cc3ccccc3[nH]2)nc2ccccc21 (stereo not given)	nt	nt	41.0%	nt	5.8%
O=C(CSc1nccn1-c1ccccc1)c1ccc(Br)cc1	-2.1%	1.4%	0.7%	-2.7%	nt
O=C(Nc1sc2c(c1C(=O)O)CCC2)c1cccc(Cl)c1	9.8%	3.1%	nt	-6.4%	nt
CCN1C(=O)c2ccccc2S(=O)c2ccc(C(=O)N3CCN(c4ccccc4OC)CC3)cc21 (stereo not given)	nt	nt	-2.1%	nt	nt
O=C(Nc1ccccn1)c1ccc(Br)c(S(=O)(=O)N2CCCC2)c1	11.5%	-0.2%	-0.3%	2.3%	nt
CCCCCNC(=O)C(c1cccc2ccccc12)n1c(=O)c(-c2cc3ccccc3[nH]2)nc2ccccc21 (stereo not given)	nt	nt	38.2%	nt	6.9%
O=C(NCc1ccccc1)C(c1ccc(-c2ccccc2)cc1)n1c(=O)c(-c2cc3ccccc3[nH]2)nc2ccccc21 (stereo not given)	nt	nt	35.8%	nt	9.9%
CCN(Cc1nc(-c2cccc(C)c2)no1)C(=O)c1ccc2c(c1)OCO2	13.2%	-2.1%	8.91µM*	-1.5%	-1.2%
COCc1cc(C)nc(OCC(=O)N/N=C/c2ccccc2O)c1C#N	1.6%	1.3%	nt	2.8%	nt
Clc1ccc(N2N=C(c3cccs3)CC2c2ccco2)cc1 (stereo not given)	-5.4%	1.8%	3.55µM*	nt	27.3µM*
O=C(Nc1ccc2nn(-c3ccccc3)nc2c1)c1ccc(-c2cccc(Cl)c2)o1	nt	nt	58.7%	nt	-17.0%
CC(=O)Nc1ccc(S(=O)(=O)N(Cc2ccccc2)c2ccccn2)cc1	?	-1.4%	0.1%	-1.6%	nt
CCn1c2ccccc2c2cc(/C=N/NC(=O)c3cccc(C)c3)ccc21	2.8%	-1.4%	-18.0%	-0.8%	nt
Cc1nn(C)c2c1c(-c1ccccc1)cc(=O)n2Cc1ccc(Br)cc1F	nt	nt	-2.9%	nt	nt
C=C1C=C(C)n2ncc(C(=O)Nc3ccc(NC(C)=O)c(Cl)c3)c2N1	nt	nt	-0.4%	nt	nt
O=C1c2ccccc2NC(c2ccc(Cl)cc2Cl)N1O (stereo not given)	-3.2%	-1.7%	2.5%	1.7%	nt
CCCN(CCC(=O)Nc1cc(OC)cc(OC)c1)CC1CC1	5.8%	-0.5%	34.5%	8.0%	-7.4%
Cc1ncc(C23CC4CC(CC(C4)C2)C3)[nH]1	-2.5%	-1.1%	-0.3%	7.9%	nt
O=C1CC(C(=O)N2CCC(N3CCC(C(=O)NC4CC4)CC3)CC2)c2ccccc21 (stereo not given)	11.3%	1.1%	-7.9%	2.1%	nt
C[C@H](CO)N1C[C@H](C)[C@@H](CN(C)S(=O)(=O)c2ccc(Oc3ccccc3)cc2)OCc2cnnn2CCCC1=O	nt	nt	0.1%	nt	nt
Cc1ccc(CCNC(=O)c2cc(C)nc3c2c(C)nn3-c2ccc(C)cc2)cc1	nt	nt	69.7%	nt	27.3µM*

Screens from PubChem BioAssay.
